From the supplement of paper PMC6555819 come the findings set out here.

The assay has as its system VDR:RXRa (NR concentration 270 nM, RXRa partner concentration 90 nM). The assay can be described thus: PBM binding z-score (relative to random genomic background probes); higher = stronger binding; sequences stand for … in GC…GCGATTGACAGCGTAGAATGAAGG
The method, then: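 Protein-binding microarray (Agilent 4x180K custom design, double-stranded 60-nt probes: 5' GC cap, 34-nt variable region, 24-nt constant primer region; full probe sequence given). Purified or IVT nuclear receptor:RXRα heterodimers (3:1 NR:RXRα, mostly 270:90 nM) or homodimers were incubated for 1 h in PBS with 2% milk and no ligand, then detected with Alexa488 antibodies. Fluorescence from o1-orientation probes (~5 replicates averaged) was converted to z-scores against 500 random hg19 background probes. Variable regions are seed direct-repeat (DR0–DR5) sites, all their single-nucleotide variants and half-site ablations.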
In turn, ATCTCTAGGTAAAGTTCGGTGAAAGATCGATAGA registered a PBM binding z-score of 0.603.
Consider CATACAGGGTCAGCTAGGCCGGAGTAGGGACGGC, for which the PBM binding z-score was determined as 3.08.
The same measure for ACTATTGGTTGACTTAGGGCAACCGATACGACGC: 0.175.
ATCGAAAGGTCGACGAGGTGAGTATCCACCGTTT registered a PBM binding z-score of 5.24.
The same measure for CCGTGTAGGTTATGGGGCATTCAGGCAACGGTGA: 0.11.
In the case of TCGAGTAGGTCACCAATGGGGCATTCAGCTTTCT, the PBM binding z-score was 2.62.
The same measure for AATACAGGGTCACTAGACCAGAGTAGGTACGAAT: 3.98; for CCTCAAAGTTCAACTAAGGTAACGTAAAGCACGC: 4.88.
Consider AGTCAAAGTTCACTAGGTAACGTCAGATTCAGCT, for which the PBM binding z-score stood at 3.95.
The sequence CGTCCATGGTCAGAGAGGTCAGTGAATGCCGAGT registered a PBM binding z-score of 4.63.
Sequence ACTATTAGTTGAGACGAGGGCAACTGATAGGTTG came in with a PBM binding z-score of 0.583.
Next, TGAATGAGGTAAAAGATCAGGGAACGTGGCGTCG: -0.131.
On to CGAACTAGGTCAGAACAGGACAGTGCAGGATGAT, for which the PBM binding z-score is 0.787.
Next, ATATGTAGGTTACATCCGGGTCCTTCAGGCTATG: 0.695.
The same measure for GGTAGTTGGTCAGTAAAAGGTCACACACCGGTCG: 4.11; for TCGAGTAAGTTAGTCGGGGCATTCAGCCAACATA: -0.133.
The same measure for GGAACGAAGGCAAGTTGATAGCAGAGTTTGATGG: -0.696; for CCTGCAAGGTCATGGTCAGCTAATCTACAGTATG: 4.76; for TATACAGGGCCAAAGGCCAGAGTACGAATGTCGA: 0.13.
GCTACTTGGTCAGTAAAAGGTCACACACCGGTCG registered a PBM binding z-score of 4.16.
The same measure for ATCGAAAGGTCGTCAGGTGAGTATACAGAAAGGC: 3.72; for GCTAGTTGGTCAGTCAAAGGTCACACACCGGTCG: 4.3.
Next, TCATATAGGTGATACAGGTGAAAGTCGGCATCTA: 1.19.
CCTTCCGGGTCAAGGTTATAGCACGGGTGGTACG: the PBM binding z-score was 3.38.
With CCTAGGAGGACAGAAGGTCAGAGCTGTCCGCTTT, the PBM binding z-score was found to be 1.09.
For ATCTCTAGGTAACCAAGTACAGTGAATGCCGAAC, the PBM binding z-score amounted to 1.19.
For the sequence CATTACGGGTCACTGACAGGTTATAGCATTTGGA, the PBM binding z-score was 4.
ATATGTAGGTTATTGGGTCATTCAGTTTGCGCAT displayed a PBM binding z-score of 4.55.
The sequence TAGCCTAGGTCAGATCGGGCCAGTATTCGCTATA came in with a PBM binding z-score of 0.465.
Next, CAAACTCGGTCAAGAGGTCAAAGTCCGCTTCCCG: 5.41; CCTGGGAGGACAACAGGAGGTCAGAGCTGCCAGA: 1.99.
TCTGCTAGGTCAGTTGGTCGGCTAACGAGCTGCC returned a PBM binding z-score of 0.0498.
Next, TCATATAGGTAAAAGGTGAAGGTCGGTGTGGTAA: 1.92.
Next, GGATCGAGGGCATTCGAGTTGATAGCATGGCGAT: 3.52; CGTCCAAGGTCAGAGAGGTCAGTAAATGCCGAGT: 7.22.
The same measure for CGAACGAGGGCATGAGTTGCTAGCAAATGCCGAT: 0.671.
With GCAGACAGGTGAAACGCTGGTAACTCAGGGTGGC, the PBM binding z-score was -0.466.
As for TAGCCGAGGTCATTGGGCCAGTATAGTACGCATC, the PBM binding z-score was determined as 5.59.
With TCTTGGAGATCAATAGAGGTTAAGAAAGTGCGCT, the PBM binding z-score was 2.08.
In turn, CCTCGGAGGACAACAGGACGTCAGAGCTGCCAGA yielded a PBM binding z-score of -0.499.
